Only a selection was taken, and hits are over-represented in it overall.
RE007 growth inh: less growth of the S. pombe RE007 Vpr strain | S. pombe RE007 Vpr strain, BacTiter-Glo ATP luminescence, 24 h | Potency, µM (doses to about 92.2 µM), for inactives: at the top dose activity change, negative = less growth, actives largely listed as inhibitors | 360,000 tested, 0.21% active; active = well fitted falling curve with a large enough effect; inconclusive = small, poorly fitted or top-dose-only effect; inactive = no such curve, though single readings can be large or run the other way; also: potency is read from the fitted curve at half-maximal effect; % is scaled to controls: 0 for no effect and ±100 for the full control effect; nearly all actives have a fitted effect of over 50% in size
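Fission yeast RE007 carrying one integrated HIV-1 vpr copy, seeded at OD 0.01 in PMG+AL medium with 23 nL pinned compound. Grown 24 h at 30 degrees; viability read by BacTiter-Glo luminescence after 5 min.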
Shiga inhibitor: blocks Shiga toxin action in Vero cells; Vero cells, Shiga toxin protein synthesis inhibition reporter; inhibition, % at 38.7 µM; 290,000 tested, 9.2% active; in the data active = inhibition mostly above about 28%, no sharp cut-off; inactive = mostly below about 43%; also: 0% is about no effect
LmPK inhibitor: LmPK (Leishmania mexicana) enzyme inhibition. AID 1721. purified LmPK, Kinase-Glo ATP luminescence, 1 h. 290,000 tested, 0.37% active. Q27686. Potency, µM (highest dose often 57.5 µM), for the others: top-dose activity change, negative = inhibition, usual class: inhibitors; also: potency is read from the fitted curve at half-maximal effect; % is scaled to controls: 0 for no effect and ±100 for the full control effect
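Pyruvate kinase activity monitored as ATP production (luciferase luminescence). Conditions: 0.1 nM enzyme, 0.5 mM PEP, 0.1 mM ADP, 1 h, RT; normalized against uninhibited and no-enzyme wells.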
Tb PYK inh: blocks Trypanosoma brucei pyruvate kinase; Q57TT1; 410,000 tested, 0.12% active; TbPYK enzyme, Kinase-Glo Plus ATP luminescence, 45 min; Potency, µM (series often up to 76.8 µM), for the others: at the highest dose activity, negative = inhibition, actives largely listed as inhibitors; also: potency is read from the fitted curve at half-maximal effect; % is scaled to controls: 0 for no effect and ±100 for the full control effect; nearly all actives have a fitted effect of over 50% in size
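Luminescent Kinase-Glo Plus end-point after 45 min room-temperature reaction of T. brucei pyruvate kinase started with 130 uM ADP (final). Buffer TEA 50 mM pH 7.2 with KCl, MgCl2, BSA, Tween-20; titration-based qHTS with fitted concentration-effect curves.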
CHX counter: counter-screen for Shiga toxin inhibitors: cycloheximide protein synthesis inhibition. max response, %. 300,000 tested, 12% active. cell reporter, cycloheximide protein synthesis inhibition counterscreen; in the data active = max response mostly above about 13%, no sharp cut-off; inactive = mostly below about 14%; also: read at 38.3 µM for the half of the compounds with a filed dose; 0% is about no effect
Giardia FBPA inh: blocks Giardia fructose-bisphosphate aldolase activity; A8B2U2; purified Giardia FBPA; Potency, µM (doses to about 59.6 µM), inactives show at the highest dose activity, negative = inhibition, actives largely listed as inhibitors; 290,000 tested, 0.71% active; AID 2451; also: potency is read from the fitted curve at half-maximal effect; % is scaled to controls: 0 for no effect and ±100 for the full control effect; nearly all actives have a fitted effect of over 55% in size
Target sequence (A8B2U2 whole entry, looked up): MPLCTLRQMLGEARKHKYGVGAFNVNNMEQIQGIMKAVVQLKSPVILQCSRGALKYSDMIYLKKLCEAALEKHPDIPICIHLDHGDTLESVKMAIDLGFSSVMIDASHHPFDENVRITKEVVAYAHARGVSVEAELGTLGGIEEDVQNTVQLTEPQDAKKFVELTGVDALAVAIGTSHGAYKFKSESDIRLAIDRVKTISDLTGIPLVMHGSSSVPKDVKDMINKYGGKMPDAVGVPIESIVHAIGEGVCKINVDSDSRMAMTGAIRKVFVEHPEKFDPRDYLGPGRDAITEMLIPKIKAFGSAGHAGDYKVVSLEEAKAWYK
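40 nM FBPA preincubated 10 min at RT with compound (up to 57.5 uM final), then substrate plus GAPDH/TPI/NAD/arsenate coupling and diaphorase/resazurin added. Fluorescence read after 20 min at RT, 525/598 nm.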
* = called active by the depositor; ? = inconclusive; nt = not tested or not shown; + = active, no number; [ ] = another dose, or the depositor's remark. Unless noted, calls follow the shape of the dose curve; as a rule, active = well fitted curve in the direction sought with a large enough effect; inconclusive = small, poorly fitted or top-dose-only effect, or another doubt; inactive = no such curve, though single readings can be large; an effect the other way counts as inactive or inconclusive.

SMILES	RE007 growth inh	Shiga inhibitor	LmPK inhibitor	Tb PYK inh	CHX counter	Giardia FBPA inh
CC(C)Oc1ccccc1/C=N/NC(=O)c1ccccc1Cl	1.8%	14.8	-0.1%	-2.4%	12.0*	-13.9%
COc1cccc(-c2nnc(SCc3nc4ccccc4s3)n2C)c1	31.0%	15.8	3.0%	-4.7%	23.8*	0.1%
CCc1c(C)sc2c1CCN(Cc1ccccc1)C2c1ccccc1 (centres undefined)	nt	nt	nt	2.3%	nt	nt
O=C(O)c1ccc(-n2c(-c3ccccc3)n[nH]c2=S)cc1	15.1%	-18.6	-27.2%	?	12.3	-21.7%
COC(=O)c1ccc(N2C(=O)CC(N3CCC(O)(c4ccc(Br)cc4)CC3)C2=O)cc1 (centres undefined)	35.5µM*	-3.7	5.4%	-4.1%	0.7	?
Fc1ccccc1N1CCN(c2nc3ccccc3n3nnnc23)CC1	-11.8%	23.1	6.5%	-7.9%	14.3*	13.6%
N#C/C(=C\c1c(N2CCCCCC2)nc2ccccn2c1=O)C(=O)NCc1ccco1	-3.6%	41.4	6.8%	-1.3%	37.7*	-6.9%
Cc1nc(CSc2nsc(/C=C/N(C)C)c2C#N)cs1	7.6%	102.6*	4.8%	-3.7%	28.7*	?
COc1cccc(NC(=O)c2ccc(-n3cccn3)nc2)c1	-16.2%	26.0*	-2.7%	-3.9%	40.2*	4.3%
O=[N+]([O-])c1cccc(N=Cc2ccccc2)c1	-12.6%	nt	nt	2.5%	nt	nt
Clc1ccc(/C=N/Nc2ncnc3nc[nH]c23)cc1	6.0%	64.3	-24.8%	-1.7%	39.1*	-10.9%
Cc1cc(SCC(=O)N/N=C/c2ccco2)nc2ccccc12	-5.4%	19.2	6.0%	-1.4%	1.0	?
c1ccc(N=Nc2ccc3cccccc2-3)cc1	-25.7%	nt	nt	-1.5%	nt	nt
O=S(=O)(c1ccc(Br)cc1)c1nnn2c1nc(NCc1ccc3c(c1)OCO3)c1sccc12	nt	nt	nt	-6.9%	nt	nt
O=C(CSc1nc2ccccc2n1Cc1ccccc1Cl)N/N=C/c1ccccc1C(=O)O	11.6%	39.1	0.3%	-22.6%	17.5*	8.2%
O=C(Nc1c(C(=O)N2CCN(c3ccccc3F)CC2)oc2ccccc12)c1ccc(Br)o1	nt	nt	nt	-1.9%	nt	nt
CCCCCn1cnc2sc(CC)cc2c1=O	5.6%	+	-4.5%	0.6%	66.2*	-4.1%
CCOC(=O)C1CCCN(C2CC(=O)N(c3ccc(C)c(C)c3)C2=O)C1 (centres undefined)	28.2µM*	-5.1	3.2%	-6.7%	-0.4	0.4%
C=CCNC(=O)c1ccc2c3n(nc2c1)-c1ccc(Cl)cc1CO3	-7.1%	nt	nt	1.9%	nt	nt
COC(=O)c1cn[nH]c1NC(=S)Nc1ccc(Cl)c(Cl)c1	-1.4%	118.0*	-0.4%	-8.9%	71.0*	1.6%
CC(C)[C@H](NC(=O)[C@H](CCCCN)NC(=O)[C@@H](NC(=O)[C@@H]1CCCN1C(=O)[C@H](CCCN=C(N)N)NC(=O)[C@H](CCCN=C(N)N)NC(=O)[C@H](CCCCN)NC(=O)[C@H](CCCCN)NC(=O)CNC(=O)[C@@H](NC(=O)[C@@H]1CCCN1C(=O)[C@@H](N)CCCCN)C(C)C)C(C)C)C(=O)N[C@@H](Cc1ccc(O)cc1)C(=O)N1CCC[C@H]1C(=O)O	nt	-8.4	nt	nt	14.0	?
Cc1cc(-c2nnc(-c3cc4ccccc4oc3=O)o2)c(C)n1-c1ccccc1	-7.4%	35.6	-2.9%	-14.6%	31.7*	5.5%
CCc1c(C)c2ccc3c(c2oc1=O)CN(Cc1ccccc1)CO3	nt	nt	nt	5.2%	nt	nt
Cc1ccc(Cl)cc1NC(=O)C1CCCN(S(=O)(=O)c2c(C)noc2/C=C/N(C)C)C1 (centres undefined)	nt	nt	nt	0.4%	nt	nt
N[C@@H](Cc1cc(-c2ccc(Cl)cc2Cl)cc(CP(=O)(O)O)c1O)C(=O)O	nt	nt	nt	nt	nt	9.4%
SMILES	RE007 growth inh	Shiga inhibitor	LmPK inhibitor	Tb PYK inh	CHX counter	Giardia FBPA inh
CC(C)(C)C(=O)Cn1c(=O)n(-c2ccc(Cl)c(Cl)c2)c(=O)c2c3c(sc21)CCCC3	nt	nt	nt	1.1%	nt	nt
O=[N+]([O-])c1cccc(N=Cc2sc3ccccc3c2O)c1	nt	85.9*	-6.0%	nt	38.1*	-1.5%
CCOc1cc(S(=O)(=O)NCCc2c(C)[nH]c3ccc(C)cc23)ccc1Br	nt	nt	nt	3.6%	nt	nt
CCC(=O)N1CCc2cc(Br)cc(S(=O)(=O)CCC(=O)NCCc3ccccc3Cl)c21	nt	nt	nt	0.0%	nt	nt
COc1ccc(-c2c(C)nn3c(N)c(-c4ccccc4)cnc23)cc1OC	-12.0%	88.1	12.7%	6.2%	17.8*	-1.3%
COc1ccc2nc(SCC(=O)C(C)(C)C)[nH]c2c1	-12.3%	65.2*	5.6%	-7.0%	42.8*	-17.1%
Cc1ccc(NC(=O)c2cc3ccccc3o2)nc1	-21.5%	nt	nt	-2.3%	nt	nt
S=C(NCc1ccco1)Nc1ccc(Oc2ccccc2)cc1	9.6%	54.5	-1.6%	-15.7%	34.4*	-15.1%
Cc1ccc(-c2csc(=Nc3ccccc3)n2CCCO)cc1	nt	nt	nt	-1.7%	nt	nt
CCOc1ccc(NC(=S)NCc2ccco2)cc1	-12.8%	36.2	0.4%	3.0%	15.2	-0.2%
O=[N+]([O-])c1ccc(N=Cc2sc3ccccc3c2O)cc1	-3.2%	108.5*	-5.6%	-8.3%	43.2*	9.2%
Cc1cc(=O)n2[nH]c(N)c(N=Nc3ccccc3)c2n1	-7.3%	13.2	-11.2%	-2.4%	-3.2	-7.8%
CCOC(=O)C1CCCN(C2CC(=O)N(c3ccccc3)C2=O)C1 (centres undefined)	?	-20.1	-1.6%	-2.6%	3.5	2.0%
COc1cc(OC)c(NC(=O)Nc2c(C)n(C)n(-c3ccccc3)c2=O)cc1Cl	nt	nt	nt	-11.2%	nt	nt
C=C1C(=O)C=C2CN(C(=O)c3ccccc3)[C@@](Cc3ccc(OC)cc3)(C(=O)OC)[C@@H]12	nt	nt	nt	nt	nt	-11.1%
COC(=O)Nc1nnc(/C=C/c2ccc(OC)cc2)s1	-14.5%	96.1*	?	-11.1%	57.7*	-0.4%
CC1CCC(NC(=O)c2ccc3c(c2)N(Cc2cccc(Cl)c2)C(=O)c2ccccc2S3(=O)=O)CC1 (centres undefined)	nt	nt	nt	-4.3%	nt	nt
CCCn1c(=O)c2ccccc2n2c(SCc3nnc(-c4ccccc4Br)o3)nnc12	3.4%	-13.9	1.6%	5.1%	-7.4	8.9%
COc1ccc(C(=O)Nc2cccc(NC(=O)c3ccc(OC)c(OC)c3)n2)cc1OC	2.6%	39.1*	1.3%	6.6%	22.3*	-7.0%
Cc1cccc(NC(=O)C2CCN(c3nc4ccccc4[nH]3)CC2)c1C	nt	nt	nt	-7.0%[15.4 µM]	nt	nt
COc1cccc(NC(=O)c2nc3ncccn3n2)c1	-0.5%	65.2*	-6.7%	-2.0%	48.4*	-5.5%
Nc1ccc(N=Nc2ccccc2)c(N)n1	-4.5%[18.4 µM]	73.3*	-2.4%	1.4%	52.0*	-18.5%
O=C(CSc1nnc(-c2ccccc2)o1)N1CCCC1	0.2%	58.5	0.7%	-1.0%	15.3*	6.5%
Cc1ccc2nc(N3C(=O)C(O)=C(C(=O)c4ccco4)C3c3cccs3)sc2c1 (centres undefined)	-6.3%	68.4*	2.5%	-10.2%	34.2*	5.6%
Cc1ccc(C(=O)CSc2nnc(-c3ccccc3N)n2C)cc1	-8.0%	94.4*	0.1%	0.5%	64.9*	-4.2%[12.9 µM]
Cc1ccc(C(=O)c2cc3ccccc3o2)cc1C	?	59.1*	-5.2%	-15.1%	39.0*	-10.7%
Cc1nn2c(=O)cc(COC(=O)c3ccc(NC(=O)C4CCCCC4)cc3)nc2s1	nt	nt	nt	5.0%	nt	nt
